This note sets out measurements from PubChem BioAssay (EPA / NIEHS).

Inconclusive results are not listed. Activity calls are given as the source filed them. Rule for the calls: active = hit-call score of the fitted dose curve at least 0.9, where 1 is the maximum; inconclusive = response in the unintended direction; inactive = score below 0.9.

human Histamine 1 Receptor (H1), HRH1 (gene 3269), sequence (P35367 whole entry, looked up): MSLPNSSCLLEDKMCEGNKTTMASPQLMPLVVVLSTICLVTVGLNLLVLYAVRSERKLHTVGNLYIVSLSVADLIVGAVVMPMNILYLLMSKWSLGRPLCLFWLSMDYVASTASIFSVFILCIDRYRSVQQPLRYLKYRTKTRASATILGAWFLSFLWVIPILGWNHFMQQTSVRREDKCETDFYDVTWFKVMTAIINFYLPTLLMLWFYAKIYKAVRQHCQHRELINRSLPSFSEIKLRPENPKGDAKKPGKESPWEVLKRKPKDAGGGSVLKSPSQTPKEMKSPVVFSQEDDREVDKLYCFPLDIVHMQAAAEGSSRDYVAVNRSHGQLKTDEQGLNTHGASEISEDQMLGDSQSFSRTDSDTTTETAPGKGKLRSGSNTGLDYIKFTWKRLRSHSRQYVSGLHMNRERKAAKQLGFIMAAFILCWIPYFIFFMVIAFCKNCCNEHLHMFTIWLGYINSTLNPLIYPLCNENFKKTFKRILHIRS
human Dopamine Receptor D4.4 (DRD4.4), DRD4 (gene 1815), sequence (P21917 whole entry, looked up): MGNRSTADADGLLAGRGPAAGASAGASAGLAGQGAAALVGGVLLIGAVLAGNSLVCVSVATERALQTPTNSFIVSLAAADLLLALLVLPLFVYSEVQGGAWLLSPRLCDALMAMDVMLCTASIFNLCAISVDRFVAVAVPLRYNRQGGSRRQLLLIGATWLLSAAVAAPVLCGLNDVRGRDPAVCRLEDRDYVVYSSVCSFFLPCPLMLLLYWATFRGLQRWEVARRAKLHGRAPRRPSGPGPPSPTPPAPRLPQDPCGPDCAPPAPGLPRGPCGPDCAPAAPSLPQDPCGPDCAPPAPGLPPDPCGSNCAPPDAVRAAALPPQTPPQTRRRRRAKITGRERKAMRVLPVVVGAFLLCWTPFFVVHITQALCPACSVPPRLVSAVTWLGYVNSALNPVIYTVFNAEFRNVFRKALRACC
human Endothelin Receptor Type A (ETA), EDNRA (gene 1909), sequence (P25101 whole entry, looked up): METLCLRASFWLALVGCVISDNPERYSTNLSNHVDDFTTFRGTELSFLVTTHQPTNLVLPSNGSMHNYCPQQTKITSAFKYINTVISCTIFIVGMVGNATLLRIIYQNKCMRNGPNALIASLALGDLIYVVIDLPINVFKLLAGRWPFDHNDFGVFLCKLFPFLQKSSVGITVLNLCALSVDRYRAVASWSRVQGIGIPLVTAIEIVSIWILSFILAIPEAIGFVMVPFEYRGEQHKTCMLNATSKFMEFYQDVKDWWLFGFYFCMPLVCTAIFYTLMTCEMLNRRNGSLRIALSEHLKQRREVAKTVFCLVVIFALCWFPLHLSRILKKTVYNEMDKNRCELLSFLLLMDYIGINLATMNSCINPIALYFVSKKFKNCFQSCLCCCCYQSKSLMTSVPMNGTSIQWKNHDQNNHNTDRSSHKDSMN
human Dopamine Receptor D2 (DRD2), DRD2 (gene 1813), sequence (P14416 whole entry, looked up): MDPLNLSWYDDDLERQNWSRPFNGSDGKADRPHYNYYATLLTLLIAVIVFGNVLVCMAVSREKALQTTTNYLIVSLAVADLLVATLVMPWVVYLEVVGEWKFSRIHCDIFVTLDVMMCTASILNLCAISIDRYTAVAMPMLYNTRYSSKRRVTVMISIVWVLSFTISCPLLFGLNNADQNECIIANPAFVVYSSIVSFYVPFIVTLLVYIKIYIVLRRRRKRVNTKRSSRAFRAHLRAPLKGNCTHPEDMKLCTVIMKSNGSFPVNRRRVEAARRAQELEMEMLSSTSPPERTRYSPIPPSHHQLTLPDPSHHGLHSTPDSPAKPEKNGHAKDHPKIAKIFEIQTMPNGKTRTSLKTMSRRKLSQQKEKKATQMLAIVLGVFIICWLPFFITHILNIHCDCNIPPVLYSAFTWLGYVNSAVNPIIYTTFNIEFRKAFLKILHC
human Endothelin Receptor Type B (ETB), EDNRB (gene 1910), sequence (P24530 whole entry, looked up): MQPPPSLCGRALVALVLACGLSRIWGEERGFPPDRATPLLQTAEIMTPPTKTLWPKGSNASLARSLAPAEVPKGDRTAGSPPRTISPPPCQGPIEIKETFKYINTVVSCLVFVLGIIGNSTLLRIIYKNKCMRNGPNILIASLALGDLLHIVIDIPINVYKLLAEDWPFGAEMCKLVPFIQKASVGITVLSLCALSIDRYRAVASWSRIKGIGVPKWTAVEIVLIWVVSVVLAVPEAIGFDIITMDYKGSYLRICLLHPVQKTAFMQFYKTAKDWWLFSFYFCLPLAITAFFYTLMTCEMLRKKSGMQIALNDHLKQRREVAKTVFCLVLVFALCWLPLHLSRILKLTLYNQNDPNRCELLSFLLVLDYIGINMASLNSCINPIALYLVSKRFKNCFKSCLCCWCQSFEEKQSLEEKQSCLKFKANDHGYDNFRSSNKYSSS
Type-1 angiotensin II receptor (Homo sapiens), sequence (P30556 whole entry, looked up): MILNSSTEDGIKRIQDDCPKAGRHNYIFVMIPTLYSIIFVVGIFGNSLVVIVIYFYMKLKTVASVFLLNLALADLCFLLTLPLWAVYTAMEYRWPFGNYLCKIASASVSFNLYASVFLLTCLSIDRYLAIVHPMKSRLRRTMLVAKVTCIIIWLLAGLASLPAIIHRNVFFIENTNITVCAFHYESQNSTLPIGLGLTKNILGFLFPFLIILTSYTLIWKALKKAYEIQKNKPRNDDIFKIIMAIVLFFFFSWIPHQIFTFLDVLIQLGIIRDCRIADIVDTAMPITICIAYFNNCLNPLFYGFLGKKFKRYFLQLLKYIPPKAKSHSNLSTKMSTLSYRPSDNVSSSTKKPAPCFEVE

One experiment concerns the target Type-1 angiotensin II receptor (Homo sapiens) (UniProt P30556). As to the kind of experiment: NVS_GPCR_hAT1: NovaScreen (NVS) G Protein-Coupled Receptor Assay for human Angiotensin II receptor type 1 (AT1) (AID 2283263). In a few lines:
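Hits from a 25 uM duplicate screen (threshold e.g. 30% inhibition) were run in concentration-response with 50 uM top concentration. Displacement of specific radioligand from KAN-TS membrane preparations measured after 3 h by filter scintillation, DMSO as baseline.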
What is called AC50 is the midpoint of the concentration-response curve, whichever way the signal moves. With `O=C1c2ccccc2C(=O)N1CCc1noc(-c2ccc(CN3CCCCCC3)s2)n1`, the AC50 is 14.8 µM (active).

As for `CCN(Cc1cccnc1)C(=O)c1cccc(Cl)c1[C@]1(C)C(=O)N(Cc2ccc(OC)cc2OC)c2ccc(Cl)cc21`, the AC50 was 3.69 µM (active).

Turning to `CC(C)(C)c1csc(-c2cc3cc(OCc4ccccc4CC(=O)O)ccc3o2)n1`, the compound was classed as inactive.

For `O=c1[nH]sc2ccccc12`, the concentration at half-maximal activity (AC50) was 25 µM (active).

In the case of `CN(C)C(=O)C1(N2CCCCC2)CCN(CC[C@@]2(c3ccc(Cl)c(Cl)c3)CN(C(=O)c3ccccc3)CCO2)CC1`, the AC50 is 15.7 µM (active).

In the case of `CN(C[C@@H](CC[N+]12CCC(C3CCCCC3)(CC1)CC2)c1ccc(Cl)c(Cl)c1)C(=O)c1cc(C(F)(F)F)cc(C(F)(F)F)c1`, the AC50 was 33.1 µM (active).

Regarding `CO[C@H]1/C=C/O[C@@]2(C)Oc3c(C)c(O)c4c(O)c(c(/C=N/N5CCN(C)CC5)c(O)c4c3C2=O)NC(=O)/C(C)=C\C=C\[C@H](C)[C@H](O)[C@@H](C)[C@@H](O)[C@@H](C)[C@H](OC(C)=O)[C@@H]1C`, the call was inactive.

For `O=C1CCC(C2CCCCC2)CC1`, the call was inactive.

The next experiment concerns the target human Dopamine Receptor D4.4 (DRD4.4), DRD4 (gene 1815) (UniProt P21917). The experiment can be described thus: NVS_GPCR_hDRD4.4: NovaScreen (NVS) G Protein-Coupled Receptor Assay for human Dopamine Receptor D4.4 (DRD4.4) (AID 2283264). Put shortly: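 Filter-binding assay with a tritiated or iodinated ligand, cell-free receptor prepared from CHO, 1 hour. Loss of bound radioactivity versus DMSO; single 25 uM duplicate screen, then concentration-response for actives.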
Turning to `NCc1cccc(C2CCN(C(=O)c3ccc(C#Cc4ccccc4F)o3)CC2)c1`, the concentration at half-maximal activity (AC50) was 25 µM (active).

`Oc1ccc2ccccc2c1`: the call was inactive.

Consider `CN(C)C(=O)C1(N2CCCCC2)CCN(CC[C@@]2(c3ccc(Cl)c(Cl)c3)CN(C(=O)c3ccccc3)CCO2)CC1`, for which the concentration at half-maximal activity (AC50) was 12.2 µM (active).

On to `CCOC(=O)O[C@H](C)OC(=O)c1ccc2c(c1)cc(C(=O)NC1CCN(C(C)C)CC1)n2Cc1cc(-c2ccc(Cl)s2)on1`, for which the AC50 was 20.9 µM (active).

Consider `CC/C(=C(/CC)c1ccc(O)cc1)c1ccc(O)cc1`, for which the compound was classed as inactive.

Take `CCN(CC)C(=O)c1cc(S(=O)(=O)Cc2ccccc2)c(N2CCC(c3ccccc3)CC2)cc1N(CC)CCN(C)C`: the AC50 is 16.3 µM (active).

As for `CN(C)c1ccc(C(=C2C=CC(=[N+](C)C)C=C2)c2ccc(N(C)C)cc2)cc1`, the AC50 was 1.11 µM (active).

The next experiment addresses human Endothelin Receptor Type A (ETA), EDNRA (gene 1909) (UniProt P25101). The experiment can be described thus: NVS_GPCR_hETA: NovaScreen (NVS) G Protein-Coupled Receptor Assay for human Endothelin Receptor Type A (ETA) (AID 2283265). Put shortly:
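Binding of radioligand to membrane protein extracted from SH-SY5Y cells was read by filtration and scintillation after 3 h. Compounds were screened at 25 uM in duplicate, with hits followed up in singleton concentration series to 50 uM.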
Turning to `COc1cccc([C@H](O)C2CCN(CCc3ccc(F)cc3)CC2)c1OC`, the compound was classed as inactive.

Regarding `CCOC(=O)O[C@H](C)OC(=O)c1ccc2c(c1)cc(C(=O)NC1CCN(C(C)C)CC1)n2Cc1cc(-c2ccc(Cl)s2)on1`, the AC50 was 14.3 µM (active).

Consider `CN(C)c1ccc(C(=C2C=CC(=[N+](C)C)C=C2)c2ccc(N(C)C)cc2)cc1`, for which the AC50 was 1.81 µM (active).

Another experiment addresses human Dopamine Receptor D2 (DRD2), DRD2 (gene 1813) (UniProt P14416). The experiment can be described thus: NVS_GPCR_hDRD2s: NovaScreen (NVS) G Protein-Coupled Receptor Assay for human Dopamine Receptor D2 (DRD2) (AID 2283266). Put shortly:
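Test compound (25 uM, duplicate in the primary screen; concentration series at follow-up) competed with radioligand for human DRD2 in CHO-derived membrane protein. Filter-based scintillation counting was done 1.5 hours after dosing, with loss of signal analysed against DMSO.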
For the compound `O=C1c2ccccc2C(=O)N1CCc1noc(-c2ccc(CN3CCCCCC3)s2)n1`, the AC50 is 10.1 µM (active).

Regarding `NCc1cccc(C2CCN(C(=O)c3ccc(C#Cc4ccccc4F)o3)CC2)c1`, the AC50 is 9.74 µM (active).

For the compound `CCN(Cc1cccnc1)C(=O)c1cccc(Cl)c1[C@]1(C)C(=O)N(Cc2ccc(OC)cc2OC)c2ccc(Cl)cc21`, the AC50 is 1.91 µM (active).

For `Cc1cc(F)ccc1-c1cc(N2CC[C@@H](O)[C@H]2CO)ncc1N(C)C(=O)C(C)(C)c1cc(C(F)(F)F)cc(C(F)(F)F)c1`, the AC50 was 7.16 µM (active).

As for `O=C(Nc1ccc(Cl)cc1)Nc1ccc(Cl)c(Cl)c1`, the compound was called inactive.

For `COc1cc(C(=O)NC2CCN(C)CC2)ccc1Nc1ncc2c(n1)N(C1CCCC1)CC(F)(F)C(=O)N2C`, the outcome was inactive.

In the case of `CCCCCCCCOC(=O)c1cc(O)c(O)c(O)c1`, the AC50 was 25 µM (active).

In the case of `CN(C)C(=O)C1(N2CCCCC2)CCN(CC[C@@]2(c3ccc(Cl)c(Cl)c3)CN(C(=O)c3ccccc3)CCO2)CC1`, the concentration at half-maximal activity (AC50) was 1.59 µM (active).

Take `CCCCCCCCN(C)CCCCCCCC`: the result was inactive.

Turning to `Cc1cc2c(cc1C(F)(F)F)N(C(=O)Nc1ccc(Oc3cccnc3C)nc1)CC2`, the AC50 was 0.0486 µM (active).

For `CCOC(=O)O[C@H](C)OC(=O)c1ccc2c(c1)cc(C(=O)NC1CCN(C(C)C)CC1)n2Cc1cc(-c2ccc(Cl)s2)on1`, the concentration at half-maximal activity (AC50) was 3.6 µM (active).

With `CC/C(=C(/CC)c1ccc(O)cc1)c1ccc(O)cc1`, the AC50 is 25 µM (active).

As for `O=C1CCC(C2CCCCC2)CC1`, the call was inactive.

With `CCN(CC)C(=O)c1cc(S(=O)(=O)Cc2ccccc2)c(N2CCC(c3ccccc3)CC2)cc1N(CC)CCN(C)C`, the AC50 is 1.05 µM (active).

Take `CN(C)c1ccc(C(=C2C=CC(=[N+](C)C)C=C2)c2ccc(N(C)C)cc2)cc1`: the half-maximal activity concentration (AC50) is 2.02 µM (active).

As to `CCCCCCCCCCCC[N+](C)(C)C`, the AC50 was 13 µM (active).

Take `COc1ccc2cc(S(=O)(=O)N[C@H](CC(=O)N[C@H](Cc3ccc(CN4[C@H](C)CCC[C@@H]4C)cc3)C(=O)N(C)C(C)C)c3ccc4c(c3)OCO4)ccc2c1`: the call was inactive.

In a further experiment the target is human Endothelin Receptor Type B (ETB), EDNRB (gene 1910) (UniProt P24530). The experiment can be described thus: NVS_GPCR_hETB: NovaScreen (NVS) G Protein-Coupled Receptor Assay for human Endothelin Receptor Type B (ETB) (AID 2283267). Put shortly:
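Filter-based scintillation readout of radioligand displacement, 4 h, using membranes from human astrocytoma cells. Actives from a 25 uM duplicate screen were retested in concentration-response (top 50 uM) relative to DMSO baseline.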
Turning to `O=C1c2ccccc2C(=O)N1CCc1noc(-c2ccc(CN3CCCCCC3)s2)n1`, the call was inactive.

Regarding `O=C(O)Cc1cc(I)c(Oc2ccc(O)c(I)c2)c(I)c1`, the outcome was inactive.

As for `CCCCCc1ccc(N)cc1`, the compound was classed as inactive.

In the case of `CN(C[C@@H](CC[N+]12CCC(C3CCCCC3)(CC1)CC2)c1ccc(Cl)c(Cl)c1)C(=O)c1cc(C(F)(F)F)cc(C(F)(F)F)c1`, the call was inactive.

Another experiment concerns the target human Histamine 1 Receptor (H1), HRH1 (gene 3269) (UniProt P35367). The experiment can be described thus: NVS_GPCR_hH1: NovaScreen (NVS) G Protein-Coupled Receptor Assay for human Histamine 1 Receptor (H1) (AID 2283268). Put shortly: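 Filter-based scintillation detection of radioligand binding to human H1, 1 h incubation; chemicals screened in duplicate at 25 uM, then concentration-response; signal loss relative to DMSO taken as activity.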
For `O=C1c2ccccc2C(=O)N1CCc1noc(-c2ccc(CN3CCCCCC3)s2)n1`, the concentration at half-maximal activity (AC50) is 7.44 µM (active).

As to `c1ccc(C[n+]2cccc3ccccc32)cc1`, the AC50 is 13 µM (active).

`NCc1cccc(C2CCN(C(=O)c3ccc(C#Cc4ccccc4F)o3)CC2)c1`: the concentration at half-maximal activity (AC50) was 22.1 µM (active).

For `Clc1cc(Cl)c2c(c1)N=C1CCCCCN1C2`, the concentration at half-maximal activity (AC50) is 4.5 µM (active).

For `COc1cc(C(=O)NC2CCN(C)CC2)ccc1Nc1ncc2c(n1)N(C1CCCC1)CC(F)(F)C(=O)N2C`, the AC50 was 2.74 µM (active).

For `CCCCCCCCOC(=O)c1cc(O)c(O)c(O)c1`, the AC50 was 42.8 µM (active).

In the case of `CN(C)C(=O)C1(N2CCCCC2)CCN(CC[C@@]2(c3ccc(Cl)c(Cl)c3)CN(C(=O)c3ccccc3)CCO2)CC1`, the half-maximal activity concentration (AC50) was 20.3 µM (active).

Regarding `Cc1occc1C(=O)Nc1ccc(C(=O)N2CCC(F)(F)/C(=C\C(=O)N3CCC(N4CCCCC4)CC3)c3ccccc32)cc1`, the AC50 was 0.148 µM (active).

In the case of `CCOC(=O)O[C@H](C)OC(=O)c1ccc2c(c1)cc(C(=O)NC1CCN(C(C)C)CC1)n2Cc1cc(-c2ccc(Cl)s2)on1`, the AC50 is 7.84 µM (active).

On to `CCN(CC)C(=O)c1cc(S(=O)(=O)Cc2ccccc2)c(N2CCC(c3ccccc3)CC2)cc1N(CC)CCN(C)C`, for which the call was inactive.

As to `CCCCCCCCCCCC[N+](C)(C)C`, the concentration at half-maximal activity (AC50) was 15.7 µM (active).

For `COc1ccc2cc(S(=O)(=O)N[C@H](CC(=O)N[C@H](Cc3ccc(CN4[C@H](C)CCC[C@@H]4C)cc3)C(=O)N(C)C(C)C)c3ccc4c(c3)OCO4)ccc2c1`, the half-maximal activity concentration (AC50) is 17.8 µM (active).
